Data published in PubChem BioAssay AID1490 (National Center for Advancing Translational Sciences (NCATS), 2009).
The whole screen tested about 310,000 compounds, of which about 11,000 (3.5%) were called active. Not shown: some 4% with an inconclusive outcome. The call rests on the fitted dose curve; in most records, active means well fitted inhibition curve with a large enough effect; inconclusive means small, poorly fitted or top-dose-only effect, or another doubt; inactive means no such curve, though single readings can be large or run the other way. This excerpt belongs to a sample that is enriched for actives.

Target: 4'-phosphopantetheinyl transferase ffp (Bacillus subtilis) (UniProt Q9F4F7)
Test: qHTS Assay for Inhibitors of Bacillus subtilis Sfp phosphopantetheinyl transferase (PPTase);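 further: the enzyme is Sfp with the accession as filed and its product quenches rhodamine fluorescence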;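 on largest response in the series, negative = inhibition: 0% = enzyme reaction without inhibitor and -100% = no enzyme wells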
Settings: Biochemical Sfp PPTase activity
Method in brief: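 With Hepes-Na pH 7.6 buffer containing 10 mM MgCl2, Sfp (15 nM) modified BHQ-2-YbbR (12.5 uM) using rhodamine-CoA (5 uM). Two reads 30 minutes apart at 525/598 nm yielded each well's rate.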
Potency means the concentration at half of the fitted maximal effect.

| Compound | Potency | largest response in the series, negative = inhibition |
| --- | --- | --- |
| COc1ccc(C(=O)/C=C/c2cccnc2)c(OC)c1 | – | 9.73% (inactive) |
| CCCNC(=O)CCc1c(C)nc2c(c(C)nn2-c2ccc(C)cc2)c1C | – | 20.1% (inactive) |
| c1nnc2c3c4c(sc3ncn12)CCC4 | – | -1.58% (inactive) |
| COC(=O)C1=C(C)NC(=O)NC1/C=C/c1ccccc1 (centres undefined) | – | 6.06% (inactive) |
| OC(CNC1CCCC1)COc1ccc(F)cc1 (centres undefined) | – | 1.37% (inactive) |
| Cc1cc(C)c(NC(=S)N2CCCC2C(=O)O)c(C)c1 (centres undefined) | 35.5 µM (active) | – |
| O=c1c([N+](=O)[O-])cc(C(F)(F)F)cn1Cc1cccc(Cl)c1 | – | 3.19% (inactive) |
| O=C(Nc1ccccc1N1CCN(C(=O)c2ccccc2)CC1)c1ccco1 | – | 14.1% (inactive) |
| CC1CN(CCCOc2ccccc2-c2ccccc2)CC(C)O1 (centres undefined) | 56.2 µM (active) | – |
| COC(=O)c1c(NC(=O)C(=O)N2CCCCC2)sc2c1CC(C)(C)OC2 | – | -1.3% (inactive) |
| O=C(O)c1ccccc1C(=O)Nc1nc(-c2ccccc2)cs1 | – | 6.83% (inactive) |
| Cc1cc(C)n(-c2ccc(NC(=O)C3CCCCN3C(=O)c3cccs3)cc2)n1 (centres undefined) | – | 4.09% (inactive) |
| CN(C)CCCN(C(=O)c1ccc(S(=O)(=O)N2CCCc3ccccc32)cc1)c1nc2ccc(F)cc2s1 | 56.2 µM (active) | – |
| CCOc1ccc(N(CC(=O)NCC2CCCO2)S(=O)(=O)c2ccc(C)cc2)cc1 (centres undefined) | – | 9.58% (inactive) |
| O=C(Nn1cnnc1)c1ccc([N+](=O)[O-])cc1 | – | 13.2% (inactive) |
| COc1ccc(NC(=O)c2ccco2)cc1NC(=O)c1ccc(C#N)cc1F | – | 6.39% (inactive) |
| COc1ccc2[nH]cc(CCN3C(=O)c4ccc(C(=O)O)cc4C3=O)c2c1 | – | 20.2% (inactive) |
| COc1ccc(C)cc1NC(=O)c1[nH]c(C)c(C(C)=O)c1C | – | 1.79% (inactive) |
| COc1ccc(OC)c(-n2c(-c3ccn[nH]3)n[nH]c2=S)c1 | – | -5.99% (inactive) |
| COc1ccccc1-c1nnc(NC(=O)c2cccc(N3C(=O)CCC3=O)c2)o1 | – | 2.11% (inactive) |
| O=C(COc1nsnc1N1CCOCC1)Nc1ccccc1Cl | – | 10.1% (inactive) |
| O=C(C1CCCO1)N1CCN(S(=O)(=O)c2ccc(Br)cc2)CC1 (centres undefined) | – | -3.46% (inactive) |
| CCOc1ccc(C(=O)Nc2c3c(nn2-c2ccccc2)CS(=O)(=O)C3)cc1 | – | 11.5% (inactive) |
| CCCC(C(=O)NC1CCCC1)N(C(=O)Cn1nnc(-c2ccc(C)o2)n1)c1cccc(O)c1 (centres undefined) | – | -2.43% (inactive) |

| Compound | Potency | largest response in the series, negative = inhibition |
| --- | --- | --- |
| CC(=O)Nc1cccc(-c2csc(Nc3cccc(C)n3)n2)c1 | 79.4 µM (active) | – |
| CCc1ccc(NC(=O)C(=O)NNC(=O)c2cccs2)cc1 | – | 6.91% (inactive) |
| COc1ccccc1NC(=O)c1ccc2nc(N3C(=O)CCC3=O)sc2c1 | – | 10.7% (inactive) |
| Cc1cccn2cc(-c3cccc(S(=O)(=O)N4CCCCC4)c3)nc12 | – | -2.13% (inactive) |
| Cc1cccc(OCC(=O)NCCNC(=O)c2cccnc2)c1 | – | 3.63% (inactive) |
| CCOC(=O)[C@H]1[C@H]2COc3cc(OC)ccc3[C@@H]2N2C(=O)N(c3ccc(Br)cc3)C(=O)[C@@]12C | – | 5.98% (inactive) |
| COc1cccc(CNC(=O)CCCC(=O)Nc2cccc([N+](=O)[O-])c2)c1 | – | 4.84% (inactive) |
| CCOc1ccc(NC(=S)NC(=O)/C=C/c2ccc(OC)cc2)c([N+](=O)[O-])c1 | 70.8 µM (active) | – |
| COCCn1c(SCC(=O)N2CCCCCC2)nc2c(c1=O)SCC2 | – | 4.45% (inactive) |
| CN(C)CCCNC(=O)c1cc(C(=O)Cc2ccc(Cl)cc2)c[nH]1 | – | 3.87% (inactive) |
| Cc1ccc(NC2CCCN(C(=O)CCc3cn[nH]c3)C2)cc1C (centres undefined) | – | 7.06% (inactive) |
| CCOc1cc(/C=N/O)ccc1OCc1ccccc1F | – | 2.28% (inactive) |
| Cc1ccc(C)c(N2CCN(C(=O)CCCn3c(=O)c4cccn4c4cccnc43)CC2)c1 | – | 14.7% (inactive) |
| COc1cccc(/C=C2\C=C(c3ccc(C)cc3)OC2=O)c1OC(C)=O | – | -6.33% (inactive) |
| COc1ccc(C2/C(=C(/O)c3ccccc3)C(=O)C(=O)N2c2ncccn2)cc1OC (centres undefined) | – | -2.32% (inactive) |
| Cc1ccccc1N1CCN(CCCN2C(=O)C3CCCCN3C2=O)CC1 (centres undefined) | – | 17.8% (inactive) |
| COc1ccc(/C=C/C(=O)N2CCCC2)cc1OC | – | -0.604% (inactive) |
| Cc1noc(C)c1-c1cc(NCc2cccnc2)ncn1 | – | -20.7% (inactive) |
| CCOc1cc(-c2noc(CCCC(=O)NC3CCCCC3)n2)ccc1OC | – | 13% (inactive) |
| Cc1ccc(NC(=O)CSc2nnc(CNC(=O)c3ccccc3F)o2)cc1Cl | – | 12.4% (inactive) |
| COc1cc(C(=O)NN(CCC#N)C2=NS(=O)(=O)c3ccccc32)cc(OC)c1OC | – | 11.7% (inactive) |
| O=C(NCc1ccccn1)c1ccc2nc(-c3ccco3)c(-c3ccco3)nc2c1 | 14.1 µM (active) | – |
| COc1ccc(-c2cc3nc(C)c(CCC(=O)NC(C)CCc4ccco4)c(C)n3n2)c(OC)c1 (centres undefined) | 79.4 µM (active) | – |
| O=C(CNC(=O)C(c1ccccc1)c1ccccc1)N/N=C\c1ccc2c(c1)OCO2 | – | -10.2% (inactive) |

| Compound | Potency | largest response in the series, negative = inhibition |
| --- | --- | --- |
| COc1ccc(-c2cc(C(=O)N3CCN(c4ccc(F)cc4)CC3)no2)cc1 | – | 8.09% (inactive) |
| Cc1ccc(NS(=O)(=O)c2ccc3c(c2)NC(=O)CO3)cc1 | – | 7.8% (inactive) |
| Cn1sc(=O)c2cc(S(=O)(=O)NC3CC3)ccc21 | 11.2 µM (active) | – |
| CC[C@H](C)[C@H](NC(=O)[C@H](Cc1cnc[nH]1)NC(=O)[C@@H](N)CCC(=O)O)C(=O)N1CCC[C@H]1C(=O)N[C@@H](C)C(=O)O | – | 3.28% (inactive) |
| COc1ccc(CNC(=O)C2CCN(C(=O)c3ccco3)CC2)cc1 | – | 5.46% (inactive) |
| C(=N\Nc1ccc2ccccc2n1)/c1ccc2c(c1)OCO2 | 50.1 µM (active) | – |
| CCOC(=O)c1sc(NC(=O)CSc2ncccn2)c(C#N)c1C | – | 15.3% (inactive) |
| COCCN(C(=O)CCC(=O)Nc1nccs1)C(C(=O)NCCC(C)C)c1ccc(F)cc1 (centres undefined) | – | 9.51% (inactive) |
| CC1CCN(S(=O)(=O)c2ccc(NC(=O)C3CC(=O)N(c4ccccc4)C3)cc2)CC1 (centres undefined) | – | 6.28% (inactive) |
| O=C(Nc1cc2ccccc2oc1=O)C1CCCCC1 | – | 26.6% (inactive) |
| CSc1ncccc1C(=O)NC1CCCCCC1 | – | 8.17% (inactive) |
| CCc1c(C)sc(NC(=O)c2ccc(Br)o2)c1C(=O)OC | – | -4.91% (inactive) |
| O=C(NC1Cc2ccccc2C1)c1cc(COc2cccc(C(F)(F)F)c2)on1 | – | 24% (inactive) |
| Cc1ccc(CC2CC(=O)N(c3nc(C)cc(C)n3)C2=O)cc1 (centres undefined) | – | 0.267% (inactive) |
| CNS(=O)(=O)c1ccc(NC(=O)Nc2ccc3c(c2)OCO3)cc1 | – | -9.71% (inactive) |
| S=C(NCc1ccc2c(c1)OCO2)NCc1ccco1 | 39.8 µM (active) | – |
| COc1ccccc1C(=O)N1CC2(C)CC1CC(C)(C)C2 (centres undefined) | – | 23.6% (inactive) |
| Cc1ccc(Cc2cnc(NC(=O)/C(C#N)=C/c3ccc(-c4cccc([N+](=O)[O-])c4)o3)s2)cc1 | – | 3.34% (inactive) |
| COc1ccc(N2CCN(c3ccc([N+](=O)[O-])cc3Cl)CC2)cc1 | – | 2.35% (inactive) |
| CC1(C)CC(=O)C=C(Nc2ccccc2)C1 | – | 25.1% (inactive) |
| Cc1csc(NC(=O)c2ccc(-c3ccc(Cl)cc3Cl)o2)n1 | – | 1.33% (inactive) |
| Cc1ccccc1N1CCN(CC(=O)NCc2ccc(Cl)cc2)CC1 | – | 9.8% (inactive) |
| CC(=O)c1cc2c(cc1NC(=O)Cn1nc(-c3ccc(F)cc3)ccc1=O)OCO2 | – | 8.25% (inactive) |
| CN(C)S(=O)(=O)c1ccc(N2CCCC2)c(C(=O)Nc2cccc(F)c2)c1 | – | -1.67% (inactive) |

| Compound | Potency | largest response in the series, negative = inhibition |
| --- | --- | --- |
| CCc1nonc1NC(=O)c1oc2ccc(Cl)cc2c1C | – | -4.03% (inactive) |
| C/C(=N\Nc1nc2ccccc2[nH]1)c1cccs1 | – | -4.19% (inactive) |
| Cc1ncn(C23CC4CC(CC(O)(C4)C2)C3)n1 | – | 17.6% (inactive) |
| COCCNC(=S)Nc1cc(S(=O)(=O)N2CCOCC2)ccc1N1CCCCC1 | 1 µM (active) | – |
| Cn1c(=O)c2c(nc(NCc3ccccc3)n2CC(N)=O)n(C)c1=O | – | 10.1% (inactive) |
| COc1cc2ccccc2cc1C(=O)Nc1nc(C)c(C(C)=O)s1 | – | -2.33% (inactive) |
| CCOc1ccc(-n2c(N)c(C(=O)NCC3CCCO3)sc2=S)cc1 (centres undefined) | 50.1 µM (active) | – |
| CCCOc1ccc(CNC(=O)C2CCN(c3nn4c(=O)cc(C)nc4s3)CC2)cc1 | – | 7.3% (inactive) |
| O=C(Nc1nc2ccccc2s1)c1ccc2c(c1)OCO2 | – | 16.2% (inactive) |
| CC(C)(C)C1C/C(=C/c2ccco2)C(=O)/C(=C/c2ccco2)C1 (centres undefined) | 20 µM (active) | – |
| COc1ccc(NC(=O)c2cc(-c3cc(OC)c(OC)c(OC)c3)nc3ccccc23)c(OC)c1 | – | 1.5% (inactive) |
| O=C(O)CC1=C(Nc2ccccc2)C(=O)N(c2ccccc2)C1c1ccc(Cl)cc1 (centres undefined) | – | 18.5% (inactive) |
| CCOc1ccc2nc(N(CCN(C)C)C(=O)c3ccc4ccccc4c3)sc2c1 | 79.4 µM (active) | – |
| COc1ccc2[nH]c(=S)cc(C)c2c1 | 39.8 µM (active) | – |
| CCCCNC(=O)CCn1nc(-c2ccc(Cl)cc2)ccc1=O | – | 10.2% (inactive) |
| CCCN1CCN(C(=O)CCCNC(=O)c2ccc(Cl)cc2)CC1 | – | 8.54% (inactive) |
| Fc1ccc(-c2ccc(-c3nn4c(-c5ccco5)nnc4s3)o2)cc1 | 17.8 µM (active) | – |
| Oc1ccc(CNc2ccccc2O)cc1 | 50.1 µM (active) | – |
| O=C(COc1ccc(Cl)cc1)Nc1ccc2oc(=O)ccc2c1 | – | -10.1% (inactive) |
| CCCn1c(C2CCCN2c2nc(-c3ccc(OC)cc3)cs2)nc2ccccc21 (centres undefined) | 89.1 µM (active) | – |
| CCc1nccn1CCC(=O)N1CCCC(N2CCN(c3ccccc3F)CC2)C1 (centres undefined) | – | 1.37% (inactive) |
| CC1Cc2cc(/C(O)=C3\C(=O)C(=O)N(Cc4cccnc4)C3c3ccccc3F)ccc2O1 (centres undefined) | – | 11.3% (inactive) |
